The source of these data is PubChem BioAssay.

Where “and” joins values, the source holds several entries; their conditions need not be identical. Equal values may be shown once.

The test is described as follows: calcein-AM signal in unstimulated myeloma cells – cell-based, calcein-AM fluorescence, 48 h, PK04 Diversity Set, profiling panel (AID 1166).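 Further: cells grown under basal conditions without added stimulus; test concentration not given here.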 Particulars: RPMI8226 myeloma viability, higher = more signal.
Regarding `CO[C@H]1COC(=O)CC=C[C@@H](C)COC(=O)[C@H](CCSC)NC(=O)CC=C[C@@H]1C`, the z-score was -0.858 and 0.708.

For the molecule `C=CCN(CCCCC)C(=O)C1N(C(C)(C)CO)C(=O)C2C(C(=O)O)C3C=CC21O3` (centres undefined), the z-score is -0.187 and -0.148.

For the molecule `C=CCN1C(=O)[C@]2(O[C@H](CCn3cc(CCO)nn3)[C@@H]([Si](C)(C)c3ccc(OC)cc3)[C@@H]2C)c2cc(N3C(=O)c4cccc5cccc3c45)ccc21`, the z-score is -4.33 and -4.37.

Regarding `CCC[C@@H]1C[C@@]1(CCC)[C@@H](NC(=O)c1ccc(-c2ccccc2)cc1)c1cccc(Cl)c1`, the z-score was -2.94 and -1.06.

Regarding `C[C@@H]1CC[C@H]2C(=O)O[C@H](CN=[N+]=[N-])CN2[C@H]1c1ccc(Br)cc1`, the z-score was -3.07 and 0.163.

Take `C[C@@H]1CN2[C@@H](CC[C@@H](C)[C@@H]2c2ccc(Br)cc2)C(=O)O1`: the z-score is -0.0928 and 0.767.

On to `COc1ccc(O[C@H]2C=C[C@@H](c3ccccc3)O[C@@H]2COC(=O)CCC(C)=NO[C@H](C)c2cn([C@H](CO)Cc3ccccc3)nn2)cc1`, for which the z-score was -2.54 and -1.69.

With `CON(C)C(=O)c1nnc2c3ccccc3n(S(=O)(=O)c3ccc(C)cc3)c2n1`, the z-score is 0.496 and -0.588.

Regarding `COc1ccc(COC(=O)NN=C2C[C@@H](O)[C@@H](O)[C@@H]3[C@@H]4C(=O)N(C(C)(C)C)C(=O)[C@@H]4CC[C@H]23)cc1`, the z-score was 0.0186.

As for `COC(=O)C1=C(C)N(Cc2ccccc2)[C@]23O[C@](C(=O)OC)(C(=O)N2[C@@H]1c1ccccc1)[C@@H](C(=O)OC)[C@H]3C(=O)OC`, the z-score is 0.248 and 0.636.

As for `C[C@@H]1CC[C@H]2C(=O)NC[C@@H](O)CN2[C@H]1c1ccc(Br)cc1`, the z-score is -0.239 and -0.0289.

Consider `C#CCCCON=C1C[C@@H](O)[C@@H](O)[C@@H]2[C@@H]3C(=O)N(C4CCCCC4)C(=O)[C@@H]3CC[C@H]12`, for which the z-score was -0.584.

As to `C[C@@H]1CC[C@@H](C(=O)O)N[C@H]1c1ccc(-c2ccco2)cc1`, the z-score was 0.404.

Turning to `C=CCN(C(=O)C1N(C(C)(C)CO)C(=O)C2C(C(=O)O)C3C=CC21O3)C(C)(C)C` (centres undefined), the z-score was 0.0691 and 0.0574.

On to `C=CCN(C(=O)C(c1cccs1)N(C(=O)/C=C\C(=O)O)c1ccc(CCO)cc1)C(C)(C)C` (centres undefined), for which the z-score was 0.3 and 0.317.

Consider `Cc1ccc(S(=O)(=O)N[C@H]2COC(=O)[C@@H](Cc3ccccc3)NC(=O)[C@@H](C)COC(=O)CC=C[C@@H]2C)cc1`, for which the z-score was -0.372 and -0.784.

As for `CC(C)[Si]1(C(C)C)OCc2cc(CCCc3cc4c(c(CCc5ccccc5)n3)[Si](C(C)C)(C(C)C)OC4)nc(CCc3ccccc3)c21`, the z-score was -1.09 and -0.322.

`O=c1n(-c2ccccc2)c(=O)n2n1CC[C@@H]1C(=NOC[C@@H](O)COCc3ccco3)[C@H]3O[C@H]3[C@@H](O)[C@@H]12`: the z-score is -0.246 and -0.624.

With `O=C1C[C@]2(c3ccc([N+](=O)[O-])cc3)C(=O)N(Cc3ccccc3)c3cc(CO)ccc3[C@H]2N1C1CCCCC1`, the z-score is -0.684 and -2.65.

With `CCOC(=O)[C@H](CC(C)C)NC(=O)CCC1CC(OC(=O)NCc2cccc3ccccc23)CC2(CCCC(COC(=O)NCc3ccccc3)O2)O1` (some centres undefined), the z-score was 0.0523.

`CCOC(=O)c1ccc(NC(=O)O[C@H]2[C@H](OC(=O)Nc3ccccc3)[C@H](OC(=O)Nc3ccccc3)[C@@H](OC)O[C@@H]2CO)cc1`: the z-score is -0.636 and -3.24.

With `CC[C@@H]1C(Sc2ccccc2)C(C(=O)O)[C@H](c2ccc(C)cc2)N1S(=O)(=O)c1ccc(C)cc1` (some centres undefined), the z-score was -0.528 and -0.148.

In the case of `CCCC[C@@H]1CN2[C@@H](CC[C@@H](C)[C@@H]2c2ccc(Br)cc2)C(=O)O1`, the z-score was 0.309 and -0.616.

For `C=CCN(CCCCC)C(=O)C(c1cccs1)N(C(=O)/C=C\C(=O)O)c1ccc(CCO)cc1` (centres undefined), the z-score was -0.174 and 0.104.

With `C=C(C)C(=O)OC[C@@H]1CN2[C@@H](CC[C@@H](C)[C@@H]2c2ccc(Br)cc2)C(=O)O1`, the z-score is 0.427.

With `COC(=O)C1=C2N(Cc3ccccc3)C(C)=C(C(=O)OC)[C@@H](c3ccccc3)N2C(=O)[C@](O)(C(=O)OC)C1`, the z-score was -1.16 and 0.38.

Consider `C=C[C@@H](C)[C@@H](O)c1ccc(OCCO)cc1`, for which the z-score was -0.754 and 0.96.

As for `C=CCN(Cc1ccccc1)C(=O)C1N(C(C)(C)CO)C(=O)C2C(C(=O)O)C3C=CC21O3` (centres undefined), the z-score was 0.0867 and -0.103.

As for `C=CCN(C(=O)C1N(C(C)(C)CO)C(=O)C2C(C(=O)O)C3C=CC21O3)c1ccc(OC)cc1` (centres undefined), the z-score is 0.463 and 0.475.

`COC(=O)c1c2oc(c1C(=O)OC)C(=O)N[C@@H](Cc1ccccc1)Cn1cc(nn1)C1(CCCCC1)NC(=O)N[C@H](CO)CC2`: the z-score is 1.51 and -1.13.

As for `C=C[C@H](C)[C@H](O)c1ccc(O)c2ccccc12`, the z-score is -0.233 and -0.17.

For `CCOC(=O)C[C@H]1[C@H](OC(=O)c2ccccc2-c2ccccc2)[C@@H](NC(=O)Cc2ccc(OC)cc2)c2cc(OCCCO)ccc2N1C(=O)c1ccc2ccccc2n1`, the z-score was -0.765 and -0.644.

In the case of `CC(C)OC(=O)C=C1C[C@@H](c2ccccc2)O[C@@H](c2ccccc2)O1`, the z-score was -0.192 and -1.79.

For the molecule `COC(=O)C1=C(C)N(Cc2ccccc2)C2=C(C(=O)c3ccccc3)[C@H](c3ccccc3)[C@@](O)(C(=O)OC)C(=O)N2[C@@H]1c1ccccc1`, the z-score was -1.15 and 0.0491.

In the case of `COC(=O)[C@@]1(Cc2ccc(F)cc2)[C@H]2c3cc(C(=O)N4CCCC4)n(Cc4c(CO)[nH]cc(C)c4=O)c3C[C@H]2CN1C(=O)c1ccccc1`, the z-score was -1.34 and -0.473.

Regarding `C[N+](C)(C)CCCCCCNC(=O)[C@H]1C[C@H]2C(=O)N[C@@H](CCCC[N+](C)(C)C)C(=O)N2[C@H]1c1ccc(O)cc1`, the z-score is -0.149 and -0.0976.

Turning to `CC(CO)N1C(=O)[C@@H]2C3C(=O)OCCC=C[C@H]3OC23C=CCN(CCN2CCOCC2)C(=O)[C@@H]13` (some centres undefined), the z-score is -0.174 and -0.382.

In the case of `CCCC[C@@H]1CN2[C@H](c3ccc(Br)cc3)[C@@H](C)CC[C@H]2C(=O)O1`, the z-score was 0.969 and 0.24.

In the case of `CO[C@H]1COC(=O)CC=C[C@H](C)[C@H](OC)COC(=O)[C@@H](C)COC(=O)CC=C[C@@H]1C`, the z-score is -0.409 and 0.728.
